tim10-1 inh = inhibits growth of tim10-1 mutant yeast. S. cerevisiae tim10-1 ts strain growth, BacTiter-Glo, 24 h. 2.2% of 330,000 active. inhibition, % at 20 µM. AID 463190;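 active = inhibition of at least 40%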;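 note: mutant grown at 25 °C; 0% = DMSO wells with yeast and 100% = wells holding no yeast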
NALP3 yeast inh = blocks the NALP3 inflammasome reconstituted in yeast; Yeast reconstituted NLRP3/ASC/caspase-1, beta-gal luminescence, 24 h; inhibition, % at 10 µM; 0.39% of 330,000 active;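 active = inhibition of 50% or more; inactive = inhibition below 50%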;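 note: plate controls were induced DMSO wells for no effect and uninduced yeast grown without galactose for full effect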
tim23-1 inh = inhibits growth of tim23-1 mutant yeast. AID 463212. S. cerevisiae tim23-1 growth, BacTiter-Glo luminescence, 24 h. 1.3% of 330,000 active. inhibition, % at 20 µM;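 active = growth inhibition of the mutant yeast at or above 50%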;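 note: temperature-sensitive mutant grown at 25 °C; plate controls were DMSO-treated mutant yeast for no effect and medium wells lacking yeast for full effect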
TIM10 inh = TIM10 yeast growth inhibition. S. cerevisiae TIM10 strain growth, BacTiter-Glo luminescence, 24 h. inhibition, % at 10 µM. 1.4% of 330,000 active;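 active = inhibition of 40% or more at the single tested concentration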;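 note: wild-type TIM10 isogenic control strain grown at permissive 25 °C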
NALP1 inh = inhibitors of NALP1 inflammasome in yeast; inhibition, % at 10 µM; S. cerevisiae NALP1/ASC/caspase-1 growth, X-gal OD620, 72 h; 0.61% of 280,000 active; in the data active = inhibition mostly above about 24%, no sharp cut-off; inactive = mostly below about 32%
PfHsp90 set2 = inhibits growth of yeast expressing Plasmodium falciparum Hsp90; S. cerevisiae expressing PfHsp90, BacTiter-Glo ATP, 48 h; yeast lacking PDR1 and PDR3 efflux regulators; inhibition, % at 9.4 µM; 0.32% of 310,000 active;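 active = every replicate shows inhibition above about 80%, whatever the replicate mean, limit read from the data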;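 note: 0% = DMSO neutral controls and 100% = 20 µM radicicol positive controls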
NALP3 yeast conf = NALP3 inhibition confirmation in yeast. shares compounds with NALP3 yeast inh. yeast expressing human NALP3, luminescence. inhibition, % at 10 µM. 81% of 1,300 active. AID 435006; in the data active = inhibition above about 48%
Casp1 ASC ctr = counter-screen for NALP3 inhibitors: yeast caspase-1-ASC; shares compounds with NALP3 yeast inh; yeast expressing Caspase-1-ASC, luminescence counter screen; inhibition, % at 10 µM; 66% of 1,000 active
NALP3 retest = retest-confirmed inhibitor of NALP3 in yeast; shares compounds with NALP3 yeast inh; yeast expressing human NALP3, luminescence read-out; inhibition, % at 10 µM; 53% of 1,000 active
* = called active by the depositor; . = not tested or not shown. Only some compounds are listed: those with a hit (about 4.1% of all), similar ones and a draw of the others. Cut-off read from the data, not from the text of the source, unless noted: active = inhibition above about 50%; inactive = the rest.

SMILES | tim10-1 inh | NALP3 yeast inh | tim23-1 inh | TIM10 inh | NALP1 inh | PfHsp90 set2 | NALP3 yeast conf | Casp1 ASC ctr | NALP3 retest
N#Cc1nc(COc2ccccc2)oc1N1CCCCC1 | 22.2 | 61.6* | 23.8 | -9.5 | -2.6 | -5.3 | 70.2* | 59.8* | 48.1
Cc1ccc(C(=O)CSc2ncnc3ccccc23)o1 | 1.6 | 53.9* | -14.1 | 3.6 | 18.9 | -10.8 | 68.7* | 73.1* | 58.1*
O=c1c2[nH]c3cccc(Cl)c3c2ncn1Cc1ccco1 | 4.5 | 17.3 | 4.6 | -14.6 | 8.0 | -41.3 | . | . | .
FC(F)(F)c1cc(-c2ccccc2)nc(NCc2cccnc2)n1 | 12.7 | 53.9* | -0.4 | 20.6 | 10.0 | -20.1 | 24.4 | . | .
Cc1ccccc1C(=O)Nc1sc(C)c(C)c1C(=O)c1ccccc1 | 14.4 | -2.3 | -10.3 | -8.8 | 4.3 | -25.8 | . | . | .
Cc1cc(C)c(C)c(S(=O)(=O)N2CCN(C(=O)c3cc(S(=O)(=O)N4CCOCC4)ccc3F)CC2)c1C | 18.7 | 9.9 | 13.9 | 12.8 | . | 0.3 | . | . | .
CCOC(=O)c1c(NC(=O)CC2SC(=NC)N(C)C2=O)sc(C)c1C (stereo not drawn) | 4.7 | 59.8* | 10.8 | 4.4 | 11.6 | 7.5 | 59.1* | 60.3* | 43.4
O=C(Cc1c[nH]c2ccccc12)N1CCc2ccccc21 | 19.9 | 62.0* | 14.0 | 12.0 | 9.9 | 2.8 | 38.2 | 60.0* | 59.8*
NCCC(=O)N1c2ccccc2Sc2ccc(Cl)cc21 | -6.8 | 72.7* | 5.4 | 6.1 | 22.6 | -17.7 | 84.9* | 77.9* | 87.0*
COc1ccc(CN(Cc2cc3cccc(C)c3n3nnnc23)C(=O)N2CCOCC2)cc1 | -3.4 | 22.4 | 22.4 | 3.0 | 1.3 | 16.4 | . | . | .
S=C(NCCCNC(=S)Nc1ccccc1)Nc1ccccc1 | 10.4 | 1.4 | 22.4 | 4.8 | 0.3 | -1.5 | . | . | .
CC1CN(C(=O)Nc2cccc(C(F)(F)F)c2)CC(C)O1 (stereo not drawn) | 21.8 | -7.0 | 49.0 | 18.4 | 24.0 | -26.1 | . | . | .
FC(F)(F)c1cc(-c2ccco2)nc(NCc2cccnc2)n1 | 14.7 | 53.0* | 3.0 | 9.5 | 6.4 | -3.4 | 66.3* | 52.2* | 36.3
O=C(C1CCC1)N1CCc2cc(S(=O)(=O)N3CCCCC3)ccc21 | 28.8 | 24.9 | 19.0 | 9.2 | 2.1 | 3.0 | . | . | .
Cc1ccc(C(=O)Oc2oc(-c3ccco3)nc2C=Nc2ccccc2)cc1 | . | . | . | . | 0.8 | . | . | . | .
O=C(c1cc(-c2cccc(Cl)c2)on1)N1CCCC1 | -14.6 | 58.9* | 17.6 | 7.8 | 25.8 | 17.4 | 76.7* | 76.2* | 64.4*
CC(NC(=O)/C(C#N)=C/c1ccco1)c1ccccc1 (stereo not drawn) | -5.4 | -5.7 | 6.5 | -25.8 | . | 21.0 | . | . | .
Cc1ccc(S(=O)(=O)Nc2nccs2)cc1[N+](=O)[O-] | -15.6 | -1.9 | 12.0 | 0.1 | 7.8 | 16.0 | . | . | .
CC(C)[C@H](NC(N)=O)C(=O)Nc1cccc(S(=O)(=O)NC2=NCCCCC2)c1 | 5.2 | 5.1 | 12.1 | -0.6 | . | 23.1 | . | . | .
Cc1ccc(C)c(S(=O)(=O)N2CCN(C(=O)c3ccncc3)CC2)c1 | 6.0 | 12.1 | 27.6 | 13.2 | . | -3.4 | . | . | .
COc1ccc(C(NC(=O)c2c(F)c(F)c(F)c(F)c2F)c2ccccc2)cc1 (stereo not drawn) | 9.7 | 62.7* | 8.7 | 2.9 | 21.3 | 32.9 | 33.5 | . | .
Nc1c(-c2ccccc2)cnn1-c1cccc(Cl)c1 | -55.6 | 50.3* | 34.2 | -56.9 | 25.6 | -1.8 | 76.0* | 59.2* | 54.5*
Cc1c(C(=O)Nc2cc(F)cc(F)c2)cnn1-c1ccccc1 | 1.8 | 71.2* | 26.2 | -2.0 | 24.1 | 7.5 | 76.2* | 75.8* | 69.8*
Cn1c(=S)n(/N=C/c2ccc3c(c2)OCO3)c2ccccc21 | 6.7 | 12.2 | 0.2 | -6.6 | 5.7 | . | . | . | .
Cc1ccc(Cl)cc1NC(=O)c1cnn2c1NC(c1ccco1)CC2C(F)(F)F (stereo not drawn) | 16.2 | 57.5* | 25.3 | 13.8 | -2.3 | 35.2 | 66.5* | 71.7* | 56.7*
SMILES | tim10-1 inh | NALP3 yeast inh | tim23-1 inh | TIM10 inh | NALP1 inh | PfHsp90 set2 | NALP3 yeast conf | Casp1 ASC ctr | NALP3 retest
CCOc1cc(/C=N/Nc2nc(-c3cccs3)c(NC(C)=O)s2)ccc1O | 22.3 | -8.4 | 14.6 | 2.4 | . | 10.0 | . | . | .
Cc1c(NC(=O)C(C)Oc2cccc(F)c2)c(=O)n(-c2ccccc2)n1C (stereo not drawn) | 3.4 | 3.4 | 5.1 | -0.8 | . | 9.5 | . | . | .
Cc1ccc(C(=O)c2coc3ccc(O)cc23)cc1 | -11.1 | 65.2* | 27.7 | -17.5 | 24.4 | -24.4 | 65.7* | 49.8 | 47.5
Cc1oc2cc3oc(=O)c(CCC(=O)N(C)CC(=O)O)c(C)c3cc2c1C | 12.1 | -4.4 | 4.4 | -7.2 | 10.6 | 3.9 | . | . | .
Cc1ccc(/C=C/c2ccc3cccc(O)c3n2)s1 | 14.7 | 17.3 | 6.2 | -10.1 | -1.6 | -24.7 | . | . | .
COc1cc(CNC(C)c2ccccc2)cc(Cl)c1OCC(=O)Nc1ccccc1 (stereo not drawn) | 6.9 | 53.0* | 20.3 | 21.1 | 3.5 | 1.6 | 44.0 | . | .
O=C(c1ccc(CSc2ccc(Cl)cc2)cc1)N1CCCC1 | 22.6 | 22.4 | 18.2 | -13.7 | 3.7 | -5.1 | . | . | .
Cc1nn(-c2ccccc2)cc1C(=S)Nc1ccccc1 | 31.1 | 52.1* | 38.1 | 17.5 | 32.2 | 22.6 | 63.1* | 57.1* | 57.7*
CCNCCNC(=O)c1c(O)c2cccc3c2n(c1=O)CCC3 | -6.2 | 52.8* | 25.8 | 19.8 | -4.4 | 7.9 | 74.2* | 40.6 | 44.2
CCOc1ccc(C2NC(=O)c3ccccc3O2)cc1 (stereo not drawn) | 15.7 | 22.3 | 21.1 | 30.0 | 5.0 | 32.6 | . | . | .
CC(C)Cn1c2ccccc2c2cc(C(=O)O)ccc21 | 30.8 | -123.3 | 21.3 | 18.1 | -9.1 | . | 8.6 | . | .
Cc1cc2ncn(S(=O)(=O)N3CCCCC3)c2cc1C | 30.3 | 68.6* | 30.0 | 16.1 | 27.4 | -7.2 | 60.5* | 73.8* | 68.0*
Cc1nc2cc(NC(=O)c3ccc([N+](=O)[O-])s3)ccc2s1 | 19.8 | 60.6* | 44.1 | 34.4 | 13.0 | -7.8 | 68.1* | . | .
Cc1ccc(NC(=O)c2cc(S(=O)(=O)NCCc3ccccc3)ccc2F)cc1Cl | 31.6 | 21.4 | 39.6 | 33.2 | 20.4 | -5.2 | . | . | .
CCCCNC(=O)c1ccc(/C=C2\Oc3ccccc3N(C)C2=O)cc1 | 19.7 | 15.4 | -5.6 | 5.1 | 2.8 | 8.0 | . | . | .
N#Cc1ccc(-c2csc(NNC(=O)c3ccc(Br)cc3)n2)cc1 | -6.0 | 51.1* | 9.0 | 2.2 | 13.4 | -6.3 | 51.0* | 38.1 | 36.3
O=c1c2cc(Cl)ccc2nc(-c2ccc([N+](=O)[O-])cc2)n1O | 1.7 | 64.8* | 36.9 | -1.9 | -10.2 | 2.3 | 67.8* | 37.5 | 58.4*
